Measurements from PubChem BioAssay (EPA / NIEHS).
Calls of active or inactive are those of the source. How the source made its calls: active means hit-call score of the fitted dose curve at least 0.9, where 1 is the maximum; inactive means score below 0.9.

Tests used:
[1] = read-out: Vascular endothelial growth factor receptor 2 (Homo sapiens) (UniProt P35968); experiment: BSK_4H_VEGFRII: BioMAP Diversity Plus: 4H Assay for Vascular endothelial growth factor receptor 2 (VEGFR2) Biomarker Activity (AID 2283031); details: primary human endothelial cells (HUVEC); actives raise or lower the signal;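 on AC50: cell-surface VEGFR2 protein level quantified by ELISA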
Outline: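 In this multiplexed HUVEC system, biomarker ELISA was performed after 24 h chemical exposure. Parallel SRB staining (TCA fixation, 560 nm) tracked cytotoxicity; DMSO served as baseline.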

[2] = read-out: Human Leukocyte Antigen - DR isotype (HLADR), HLA-DRA (gene 3122); experiment: BSK_BE3C_HLADR: BioMAP Diversity Plus: BE3C Assay for Human Leukocyte Antigen - DR isotype (HLADR) Biomarker Activity (AID 2283032); details: primary human bronchial epithelial cells; actives raise or lower the signal
Outline: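 ELISA read-out of HLA-DR on human lung bronchial epithelial primary cells, measured 24 h post-dosing. Both increases and decreases were scored relative to DMSO vehicle.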

[3] = read-out: Vascular cell adhesion molecule 1 (VCAM1), VCAM1 (gene 7412); experiment: BSK_4H_VCAM1: BioMAP Diversity Plus: 4H Assay for Vascular cell adhesion molecule 1 (VCAM1) Biomarker Activity (AID 2283033); details: primary human endothelial cells (HUVEC); actives raise or lower the signal
Outline: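 ELISA read-out of VCAM-1 on human umbilical vein endothelium 24 hours after chemical dosing; gain or loss of signal was fitted relative to DMSO, with sulforhodamine B staining of parallel cultures flagging overt cytotoxicity.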

[4] = read-out: Interferon-gamma inducible Protein 10 (IP10), CXCL10 (gene 3627); experiment: BSK_BE3C_IP10: BioMAP Diversity Plus: BE3C Assay for Interferon-gamma inducible Protein 10 (IP10) Biomarker Activity (AID 2283034); details: primary human bronchial epithelial cells; actives raise or lower the signal
Outline: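 Chemical is dosed onto human lung bronchial epithelial primary cells, cultures are incubated 24 h, and IP-10 is then quantified by ELISA. Gain or loss of signal is fitted in both directions relative to DMSO.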

[5] = read-out: Transforming growth factor beta 1 (TGFb1), TGFB1 (gene 7040); experiment: BSK_BE3C_TGFb1: BioMAP Diversity Plus: BE3C Assay for Transforming growth factor beta 1 (TGFb1) Biomarker Activity (AID 2283036); details: primary human bronchial epithelial cells; actives raise or lower the signal
Outline: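 Primary human lung bronchial epithelial cells; compound exposure 24 h; TGF-b1 by ELISA; bidirectional fit, DMSO baseline. Parallel SRB total-protein staining for cytotoxicity.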

[6] = read-out: Plasminogen activator inhibitor-1 (PAI1), SERPINE1 (gene 5054); experiment: BSK_BE3C_PAI1: BioMAP Diversity Plus: BE3C Assay for Plasminogen activator inhibitor-1 (PAI1) Biomarker Activity (AID 2283037); details: primary human bronchial epithelial cells; actives raise or lower the signal
Outline: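 Primary human lung bronchial epithelial cells; chemical dosing; 24 h; PAI-1 measured by ELISA; bidirectional fit referenced to DMSO as negative control.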

[7] = read-out: urokinase plasminogen activator (uPA), PLAU (gene 5328); experiment: BSK_BE3C_uPA: BioMAP Diversity Plus: BE3C Assay for urokinase plasminogen activator (uPA) Biomarker Activity (AID 2283038); details: primary human bronchial epithelial cells; actives raise or lower the signal
Outline: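 Using confluent primary human lung bronchial epithelial cultures, we dosed chemicals, waited 24 h, then ran a uPA ELISA, fitting bidirectionally against DMSO.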

[8] = read-out: Urokinase-type plasminogen activator receptor (uPAR), PLAUR (gene 5329); experiment: BSK_BE3C_uPAR: BioMAP Diversity Plus: BE3C Assay for Urokinase-type plasminogen activator receptor (uPAR) Biomarker Activity (AID 2283039); details: primary human bronchial epithelial cells; actives raise or lower the signal
Outline: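 Human bronchial epithelial primary cells; chemical exposure 24 h; uPAR by ELISA; bidirectional fit vs DMSO control.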

[9] = read-out: Interleukin-6 (IL6), IL6 (gene 3569); experiment: BSK_CASM3C_IL6: BioMAP Diversity Plus: CASM3C Assay for Interleukin-6 (IL6) Biomarker Activity for (AID 2283040); details: primary human coronary artery smooth muscle cells; actives raise or lower the signal
[10] = read-out: Tissue plasminogen activator (tPA), PLAT (gene 5327); experiment: BSK_BE3C_tPA: BioMAP Diversity Plus: BE3C Assay for Tissue plasminogen activator (tPA) Biomarker Activity (AID 2283041); details: primary human bronchial epithelial cells; actives raise or lower the signal
Outline: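 Primary human lung bronchial epithelial cultures receive test chemical; after 24 h, tPA is quantified by ELISA, and gain or loss of signal is fitted bidirectionally relative to DMSO baseline.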

[11] = read-out: Interleukin-8 (IL8), CXCL8 (gene 3576); experiment: BSK_CASM3C_IL8: BioMAP Diversity Plus: CASM3C Assay for Interleukin-8 (IL8) Biomarker Activity (AID 2283042); details: primary human coronary artery smooth muscle cells; actives raise or lower the signal;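 further: IL-8 protein level quantified by ELISA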
[12] = read-out: Human Leukocyte Antigen - DR isotype (HLADR), HLA-DRA (gene 3122); experiment: BSK_CASM3C_HLADR: BioMAP Diversity Plus: CASM3C Assay for Human Leukocyte Antigen - DR isotype (HLADR) Biomarker Activity (AID 2283043); details: primary human coronary artery smooth muscle cells; actives raise or lower the signal;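 further: cell-surface HLA-DR protein level quantified by ELISA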
[13] = read-out: Macrophage colony-stimulating factor (MCSF), CSF1 (gene 1435); experiment: BSK_CASM3C_MCSF: BioMAP Diversity Plus: CASM3C Assay for Macrophage colony-stimulating factor (MCSF) Biomarker Activity (AID 2283044); details: primary human coronary artery smooth muscle cells; actives raise or lower the signal;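 further: M-CSF protein amount quantified by ELISA after 24 h exposure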
[14] = read-out: Low-density lipoprotein receptor (LDLR), LDLR (gene 3949); experiment: BSK_CASM3C_LDLR: BioMAP Diversity Plus: CASM3C Assay for Low-density lipoprotein receptor (LDLR) Biomarker Activity (AID 2283045); details: primary human coronary artery smooth muscle cells; actives raise or lower the signal;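 further: LDLR protein level on the cell surface quantified by ELISA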
[15] = read-out: Monocyte Chemoattractant Protein-1 (MCP1), CCL2 (gene 6347); experiment: BSK_CASM3C_MCP1: BioMAP Diversity Plus: CASM3C Assay for Monocyte Chemoattractant Protein-1 (MCP1) Biomarker Activity (AID 2283046); details: primary human coronary artery smooth muscle cells; actives raise or lower the signal;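 further: MCP-1 level quantified by ELISA 24 h after dosing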
[16] = BSK_CASM3C_Proliferation: Cell Proliferation Assessment in the BioMAP Diversity Plus: CASM3C Assay (AID 2283047); details: primary human coronary artery smooth muscle cells;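 further: sulforhodamine B total protein stain as relative cell number at 560 nm; sub-confluent cells exposed 48 h before staining; fitted both ways against DMSO so gain or loss of cell number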
[17] = read-out: Monokine induced gamma interferon (MIG), CXCL9 (gene 4283); experiment: BSK_CASM3C_MIG: BioMAP Diversity Plus: CASM3C Assay for Monokine induced gamma interferon (MIG) Biomarker Activity (AID 2283048); details: primary human coronary artery smooth muscle cells; actives raise or lower the signal
[18] = read-out: serum amyloid A (SAA), SAA1 (gene 6288); experiment: BSK_CASM3C_SAA: BioMAP Diversity Plus: CASM3C Assay for serum amyloid A (SAA) Biomarker Activity (AID 2283049); details: primary human coronary artery smooth muscle cells; actives raise or lower the signal;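 further: SAA protein level quantified by ELISA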
[19] = BSK_CASM3C_SRB: Viability Assessment in the BioMAP Diversity Plus: CASM3C Assay (AID 2283050); details: primary human coronary artery smooth muscle cells;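 further: total protein by SRB staining as cytotoxicity measure in parallel cultures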
[20] = read-out: Monokine induced gamma interferon (MIG), CXCL9 (gene 4283); experiment: BSK_BE3C_MIG: BioMAP Diversity Plus: BE3C Assay for Monokine induced gamma interferon (MIG) Biomarker Activity (AID 2283035); details: primary human bronchial epithelial cells; actives raise or lower the signal;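 further: MIG protein measured by ELISA in BE3C cultures after 24 h of dosing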
Outline: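 Primary human bronchial epithelial cells treated for 24 h; MIG levels measured by ELISA, fitted bidirectionally versus DMSO. Parallel SRB total-protein staining assessed cytotoxicity.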

Measured: AC50

[As]#[In]
not listed: [20]
inactive: all other assays above

Cn1cc(-c2ccccc2)c(=O)c(-c2cccc(C(F)(F)F)c2)c1
not listed: [20]
inactive: all other assays above

Clc1ccc(Cl)c(Cl)c1
not listed: [20]
inactive: all other assays above

Clc1ccccc1Cl
not listed: [20]
inactive: all other assays above

CCCCC(CC)COC(=O)c1ccc(C(=O)OCC(CC)CCCC)c(C(=O)OCC(CC)CCCC)c1 (stereo not drawn)
not listed: [20]
inactive: all other assays above

c1ccc(NNc2ccccc2)cc1
not listed: [20]
inactive: all other assays above

Clc1ccc(C(c2ccc(Cl)cc2)C(Cl)(Cl)Cl)cc1
active: [1] 25.8 µM | [3] 25.9 µM | [12] 31.4 µM | [13] 14.7 µM | [14] 32.1 µM | [15] 36.9 µM | [16] 29.1 µM | [18] 33.3 µM | [19] 27.7 µM
not listed: [20]
inactive: all other assays above

OCCCl
not listed: [20]
inactive: all other assays above

CCC[CH2][Sn]([Cl])([CH2]CCC)[CH2]CCC
active: [2] 0.215 µM | [3] 0.148 µM | [4] 0.324 µM | [5] 0.147 µM | [6] 0.146 µM | [7] 0.148 µM | [8] 0.148 µM | [9] 1.5 µM | [10] 0.227 µM | [11] 1.01 µM | [12] 0.353 µM | [13] 0.273 µM | [14] 0.226 µM | [15] 0.383 µM | [16] 0.148 µM | [17] 0.326 µM | [18] 0.148 µM | [19] 0.402 µM

CN(C)C(=O)Nc1ccc(Cl)cc1
not listed: [20]
inactive: all other assays above

ClC1=C(Cl)C2(Cl)C3C(Cl)C=CC3C1(Cl)C2(Cl)Cl (stereo not drawn)
inactive: [7] | [8]
active: [1] 20 µM | [2] 26.2 µM | [3] 32.4 µM | [4] 32.3 µM | [5] 20 µM | [6] 35 µM | [9] 27.2 µM | [10] 20 µM | [11] 34.6 µM | [12] 29.3 µM | [13] 30 µM | [14] 31.8 µM | [15] 33.6 µM | [16] 32 µM | [17] 31.2 µM | [18] 30.2 µM | [19] 32 µM

CC(C)(OOC(C)(C)c1ccccc1)c1ccccc1
active: [1] 37.3 µM | [2] 27.7 µM | [3] 26.4 µM | [8] 11.6 µM | [12] 28.8 µM | [16] 30.3 µM
not listed: [20]
inactive: all other assays above

[O-][Cl+]O
not listed: [1] | [20]
inactive: all other assays above

C=CCc1ccc2c(c1)OCO2
not listed: [20]
inactive: all other assays above

c1ccc2c(c1)-c1cccc3cccc-2c13
not listed: [1]
inactive: all other assays above
